In all, about 410,000 compounds went through this assay and about 310 (0.076%) were called active. A call without a number means that no potency is given here. Another 2% or so got no clear call; they are omitted. Calls come from the whole dose curve; as a rule, active = well fitted curve in the direction sought with a large enough effect; inconclusive = small, poorly fitted or top-dose-only effect; inactive = flat fitted curve, though single readings scatter. Only a selection was taken, and actives are over-represented in it overall.
Potency is the fitted concentration of half-maximal effect.

Chain of DNA dC->dU-editing enzyme APOBEC-3G (Homo sapiens) (Q9HC16 whole entry, looked up): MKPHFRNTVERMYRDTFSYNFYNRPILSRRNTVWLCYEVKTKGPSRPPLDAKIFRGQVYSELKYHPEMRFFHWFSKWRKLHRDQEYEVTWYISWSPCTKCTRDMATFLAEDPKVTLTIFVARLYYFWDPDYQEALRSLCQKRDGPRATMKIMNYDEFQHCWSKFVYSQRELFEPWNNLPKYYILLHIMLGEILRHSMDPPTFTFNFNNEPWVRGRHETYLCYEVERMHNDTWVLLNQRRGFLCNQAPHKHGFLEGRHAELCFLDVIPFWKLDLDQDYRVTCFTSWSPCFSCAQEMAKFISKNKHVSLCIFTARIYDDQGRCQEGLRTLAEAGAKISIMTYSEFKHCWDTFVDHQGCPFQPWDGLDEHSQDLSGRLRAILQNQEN

The experiment has as its target DNA dC->dU-editing enzyme APOBEC-3G (Homo sapiens) (UniProt Q9HC16). Briefly: qHTS for Inhibitors of Vif-A3G Interactions: qHTS. Note: nearly all actives have a fitted effect of over 60% in size. As to conditions: HeLa A3G-eYFP + Vif (tagged APOBEC3G with the HIV-1 protein that degrades it), YFP fluorescence, overnight; series mostly up to 46.1 µM. The source says: The recent discovery and characterization of host restriction factors, which provide a potent defense to invading retroviruses, has provided new targets for antiviral drug development. APOBEC3G (A3G) and APOBEC3F (A3F) are potent cytidine deaminases that block HIV-1 replication; HIV-1 expresses the Vif protein, which counteracts A3G and A3F by binding to them and inducing their proteasomal degradation. The Vif-A3G and Vif-A3F interactions provide two potential targets for development of small molecules which can interfere with the ability of Vif to degrade A3G or A3F. […] To identify inhibitors that can interfere with Vif mediated degradation of A3G and A3F, we have developed Hela cell lines that stably express A3G or A3F tagged with eYFP at the C-terminal end (A3G-eYFP or A3F-eYFP, respectively) and Vif. In the absence of an inhibitor, Vif induces degradation of A3G-eYFP and A3F-eYFP, and the cells are not fluorescent. In the presence of an inhibitor, it is expected that Vif will be unable to degrade A3G-eYFP and/or A3F-eYFP, resulting in an increase in yellow fluorescence. In this assays Vif A3G was screened against the Molecular Library Small Molecule Repository (MLSMR). NIH Chemical Genomics Center [NCGC] NIH Molecular Libraries Probe Centers Network [MLPCN] MLPCN Grant: MH093245 Assay Submitter (PI): Vinay Pathak, National Cancer Institute
5 uL of 700 cells/well of A3G-YFP cells are dispensed into black, clear bottom plates. The plates are incubated overnight at 37 deg C. 23 nL of compounds are added by pintool. The plates are incubated overnight at 37 deg C and then read on the TTP Acumen (Ex 488/ Em 500-530).
For orientation: qHTS replaces the single test concentration by a dilution series.
As to `COc1ccc(-c2[nH]c3c(c2-c2c(-n4cccc4)n(C)c(=O)n(C)c2=O)c(=O)n(C)c(=O)n3C)cc1`, the Potency entry was “inactive”.

Take `CN(C)c1ccc(/C=C/c2sc3ccccc3[n+]2C)cc1`: the Potency result is “inactive”.

For the molecule `CCOC(=O)c1scc(-c2ccc(C)cc2)c1S(=O)(=O)Nc1cc(C)ccc1C`, the Potency entry is “inactive”.

In the case of `COc1ccc(S(=O)(=O)NCC(c2ccc(N(C)C)cc2)N2CCc3ccccc32)cc1OC` (centres undefined), the Potency result was “inactive”.

Consider `COc1cc(OC)c(OC)cc1/C=C/c1nc2ccccc2c(=O)n1-c1ccc(Br)c(C)c1`, for which the Potency result is “inactive”.

For `CCOc1ccc(-c2cc3nc(C4CCN(C(=O)OC(C)(C)C)CC4)c(C(=O)Nc4ccc(C(=O)OC)cc4)cn3n2)cc1`, the Potency result is “inactive”.

On to `C=CCOc1cccc(C2NC(=O)c3ccccc3O2)c1` (centres undefined), for which the Potency entry was “inactive”.

For the molecule `CCCCOc1ccc(C(=O)N2CC(=O)Nc3ccc(Br)cc3C2c2ccc(F)cc2)cc1` (centres undefined), the Potency result is “inactive”.

As for `Cc1nc2nc(SCC(=O)N(Cc3ccccc3)C(C)C)nn2c(C)c1Cc1ccccc1Cl`, the Potency entry was “inactive”.

For `CC(C)Sc1oc(-c2cccs2)nc1S(=O)(=O)c1ccc(Cl)cc1`, the Potency entry is “inactive”.

`Cc1csc[n+]1CCC1CCCCC1`: the Potency entry is “inactive”.

For the molecule `Cc1cccn2c(=O)c3cc(C(=O)NC(C)c4ccccc4)c(=N)n(CCCO)c3nc12` (centres undefined), the Potency entry was “inactive”.

As to `COC(=O)c1cc(NC(=O)CCS(=O)(=O)c2cc(Br)cc3c2N(C(=O)C2CC2)CC3)cc(C(=O)OC)c1`, the Potency entry is “inactive”.

As to `Cc1ccccc1NC(=O)COc1cccc2c1CCNC2=O`, the Potency entry was “inactive”.

With `O=C1COc2ccc(-c3csc(-c4ccc(Cl)cc4)n3)cc2N1`, the Potency entry is “inactive”.

Regarding `Cc1ccc(C(=O)COC(=O)C(Cc2c[nH]c3ccccc23)NC(=O)c2ccc(Br)cc2)cc1` (centres undefined), the Potency result was “inactive”.

Regarding `Cc1cccc(CN2Cc3cccc4c3[C@H](C=CC4)CC2=S)c1`, the Potency result was “inactive”.

In the case of `CS(=O)c1ccc(/C=C2\C=Cc3ccccc32)cc1` (centres undefined), the Potency entry is “inactive”.

As to `CN(C)c1ccc(C=Nc2ccc(/C=C/c3ccnc4ccccc34)cc2)cc1`, the Potency entry was “inactive”.

For `CCc1ccc(Nc2nn3c(=O)c4cc5c(cc4nc3s2)OCO5)cc1`, the Potency entry was “inactive”.

For `CCn1c(CNc2ccc(OC)cc2)nnc1SCC(=O)c1ccc(OC)cc1`, the Potency result is “inactive”.

As for `CC1(C)C=Cc2c(ccc(C(=O)/C=C/c3ccccc3)c2O)O1`, the Potency result is “inactive”.

With `CCN1CCN(CCCNC(=O)c2ccc3c(c2)sc2nc(-c4ccc(OC)cc4)cn23)CC1`, the Potency result is “inactive”.

Consider `COc1ccc(CNC(=O)c2ccc3c(c2)nc2n3CCOC2)c(OC)c1`, for which the Potency entry is “inactive”.

For the molecule `C=COC(=O)N1CCN(/[N+]([O-])=N/Oc2ccc([N+](=O)[O-])cc2[N+](=O)[O-])CC1`, the Potency entry is “inactive”.

Turning to `COC(=O)c1ccc(OC)c(Cn2c(=O)n(Cc3ccccc3)c(=O)c3c2c2cc(OC)ccc2n3C)c1`, the Potency entry was “inactive”.

As for `CCCN1C(=O)C(O)(CC(=O)c2ccc(CC)cc2)c2cc(Br)ccc21` (centres undefined), the Potency result was “inactive”.

Regarding `COc1ccc(CNC(=O)Cn2nnc(-c3ccc(S(C)(=O)=O)cc3)n2)cc1`, the Potency entry was “inactive”.

For `O=C(Nc1cc(C(F)(F)F)ccc1Cl)c1cc2nc(-c3ccc4c(c3)OCO4)cc(C(F)(F)F)n2n1`, the Potency entry was “inactive”.

For `O=C1NC(c2ccccc2)Oc2ccccc21` (centres undefined), the Potency result is “inactive”.

Consider `Cc1ncc(CO)c(/C=N/NC(=O)c2cccc(S(=O)(=O)N3CCCC3)c2)c1O`, for which the Potency entry is “inactive”.

In the case of `CN(C)c1ccc(/C=C2\C=Cc3ccccc32)cc1Br`, the Potency entry was “inactive”.

Turning to `CCOc1ccccc1C(=O)NCc1ccc2c(c1)CCN2C(=O)c1ccc(F)cc1`, the Potency result was “inactive”.

With `Cc1csc(NCC(=O)c2c[nH]c3ccccc23)n1`, the Potency entry is “inactive”.

With `CCc1nnc(SCc2c(F)cccc2Cl)c2cc3sccc3n12`, the Potency result was “inactive”.

In the case of `Cc1ccc(S(=O)(=O)c2nc(-c3ccco3)oc2SCC(=O)Nc2ccc(F)cc2)cc1`, the Potency result is “inactive”.

Take `CCOc1ccc(N(CC)S(=O)(=O)N2CCCC(C(=O)Nc3ccc(C(C)=O)cc3)C2)cc1` (centres undefined): the Potency entry was “inactive”.

As for `O=C1NC(c2cccc(Cl)c2)Nc2ccccc21` (centres undefined), the Potency was 11.2 µM (active).

Consider `CC(NC(=O)c1cc2c(=O)n3ccccc3nc2n(C(C)C)c1=N)c1ccccc1` (centres undefined), for which the Potency entry is “inactive”.

Turning to `CC(C)OC(=O)c1ccc(NCc2cc(O)ccc2O)cc1Cl`, the Potency is 12.6 µM (active).

For `Cc1ccc(-c2nn3c(=O)cc(CN4CCN(S(=O)(=O)c5ccc(Cl)cc5)CC4)nc3s2)cc1`, the Potency result is “inactive”.

As to `OC(Cc1ccc2ccccc2n1)c1ccc(Cl)c(Cl)c1` (centres undefined), the Potency entry was “inactive”.

As for `COc1ccc(CCNC(=O)c2ccc(CSCc3ccc(C)cc3)o2)cc1OC`, the Potency entry is “inactive”.

As to `O=C(CSc1ncc(S(=O)(=O)c2ccc(Br)cc2)c(=O)[nH]1)Nc1ccc2c(c1)OCCO2`, the Potency entry is “inactive”.

For `Cc1ccc(C)c(Cn2c(C(=O)O)c(CNCc3cccs3)c3ccccc32)c1`, the Potency entry is “inactive”.

In the case of `CN(CCC#N)c1ccc(C=O)cc1`, the Potency entry was “inactive”.

For the molecule `CCCCCn1c(=O)[nH]c2cc(C(=O)Nc3ccc(F)cc3)ccc2c1=O`, the Potency entry was “inactive”.

Turning to `CCc1cccc(CC)c1NC(=O)Cn1c(=O)c(-c2cc(C)ccc2NC(C)=O)nc2ccccc21`, the Potency result is “inactive”.

For the molecule `Cc1ccc(CSc2oc(-c3cccs3)nc2S(=O)(=O)c2ccc(C)cc2)cc1`, the Potency result is “inactive”.

On to `CO[C@H]1O[C@@H]2O[C@@]3(C)CC[C@@H]4[C@@H](C)CC[C@@H]([C@H]1C)[C@@]24OO3`, for which the Potency entry is “inactive”.

Turning to `CCCCn1c(CNC(=O)C23CC4CC(CC(C4)C2)C3)nnc1SCC(=O)Nc1ccc(C)cc1`, the Potency result is “inactive”.

As for `CN(C)c1ccc(/C=N\Nc2ccc([N+](=O)[O-])cc2[N+](=O)[O-])cc1Cl`, the Potency entry is “inactive”.

For `CC(=O)c1ccc[n+](C(C)CCC(C)[n+]2cccc(C(C)=O)c2)c1` (centres undefined), the Potency entry was “inactive”.

Take `CCCNC(=O)C1CCN(c2nc3ccc(C)cc3[nH]2)CC1`: the Potency result was “inactive”.

Turning to `C/C=C/NNC(=O)Cc1ccc(OC)cc1`, the Potency entry is “inactive”.

`COc1ccc2[nH]c3c(c2c1)CCN(C(=O)CCC1CCCC1)C3c1ccc(F)cc1` (centres undefined): the Potency result was “inactive”.

Regarding `Cc1cc(NS(=O)(=O)c2ccc3oc(=O)c4ncn(C)c4c3c2)ccc1Br`, the Potency entry is “inactive”.

As to `CCc1nn(CC(=O)Nc2cccc(C)c2C)c(=O)c2cc3sccc3n12`, the Potency result is “inactive”.

Consider `CCN(CC)C(=O)CSC(Nc1cccc(F)c1)=C(C#N)C#N`, for which the Potency was 12.6 µM (active).

As to `COc1cccc(C(=O)NC(=O)Nc2ccc(-c3cc(C(F)(F)F)nn3-c3ccccc3)cc2)c1`, the Potency result was “inactive”.

Take `Brc1cccc(-c2nnn3c2nc(NC2CCCCC2)c2ccccc23)c1`: the Potency result was “inactive”.

`O=C(CSc1nc(-c2cccc(F)c2)[nH]c1-c1ccccc1)Nc1ccc2c(c1)OCO2`: the Potency entry is “inactive”.

With `CC(C)(C)NC(=O)CSc1nc(-c2ccc(F)cc2)cc(C(F)(F)F)n1`, the Potency result is “inactive”.

As to `Cc1cccc(N2CCN(C(=O)CCSCc3ccccc3F)CC2)c1C`, the Potency result was “inactive”.

The values above are taken from PubChem BioAssay AID602310 (National Center for Advancing Translational Sciences (NCATS), 2012).
